107 compounds from ChEMBL document CHEMBL3988442, “University of Dundee, Small-Polar-MMV Screening Library” (2021) can be followed below.

The structures appear in SMILES notation. About 13,000 (27%) of roughly 48,000 compounds showed an effect of 50% or more. Some of the results follow.

This test concerns Wolbachia pipientis. Briefly: Anti-Wolbachia Cell-Based Screen. It counts as functional. More on the design: scale not given: in the data most compounds retested in dose-response had high values. The settings on record: 5 µM.
Take `CNC(=O)c1cccc(NCCOc2ccc(CC#N)cc2)c1C`: the “Percent Effect” value is on record as 12.16%.

On to `OCCCNc1cccc(COC2CCCCC2)c1`, for which the “Percent Effect” value came out at 117.5%.

As for `CC(C)C1Nc2ccccc2C(=O)N1CC(=O)Nc1nc2c(s1)CCC2` (configuration not stated), the “Percent Effect” value was found to be 128.1%. Turning to `COc1cc(CNCCNC(=O)c2ccc(O)cc2)ccc1SC`, the “Percent Effect” value is -8.251%. As to `Cc1ccc(CN2CCCC3(CCCN3S(C)(=O)=O)C2)s1.O=C(O)C(F)(F)F` (configuration not stated), the “Percent Effect” value is given as 2.867%. With `COc1ccc(CC(=O)N2Cc3nccn3CC(CN(C)C)C2)cc1.O=C(O)C(F)(F)F` (configuration not stated) the figure was 100.3%. As for `CCC(=O)N1CCc2nc3cc(OC)c(OC)cc3c(=O)n2CC1`, the figure is -9.574%. Consider `CN(CCCc1cc(-c2cccc(F)c2)n[nH]1)C(=O)CCn1cncn1`, for which the “Percent Effect” value came out at 11.69%. For the compound `O=C(c1cccnc1)N1C[C@@H]2CN(CCN3CCCC3)C(=O)[C@@H]2C1`, the “Percent Effect” value came to -1.372%. With `CC(C)OCc1ccc(CNC(=O)NC2(CO)CCCC2)cc1` the figure was 4.047%; with `CN(Cc1nc2ccsc2c(=O)[nH]1)CC1CCCCC1`, -1.437%; with `CC(C)CS(=O)(=O)CCNC(=O)Nc1cccc2ncccc12`, 3.388%. As for `O=C1CC(C(=O)Nc2nnc(-c3ccccn3)[nH]2)c2ccccc2N1` (configuration not stated), the “Percent Effect” value is given as -11.02%.

Consider `CN1CCS(=O)(=O)[C@@H]2CCN(C(=O)CC(C)(C)C)CC[C@@H]21.O=C(O)C(F)(F)F`, for which the “Percent Effect” value was determined as 96.97%. Take `Cc1[nH]ccc1C(=O)N(Cc1ccc(O)cc1)CC1CC1`: the “Percent Effect” value is listed as 16.53%. With `O=C1CCCN1CCCN1CCCC1Cn1cccn1` (configuration not stated) the figure was 2.247%. As for `CS(=O)(=O)NCCNC(=O)NC1(c2ccc(Cl)cc2)CCC1`, the figure is -10.79%. As for `O=C(C1CC=CC1)N1Cc2nccn2CC(CN2CCCC2)C1` (configuration not stated), the figure is 16.54%; as for `CCC(O)CN(CC(=O)NC(=O)NC1CC1)c1ccccc1` (configuration not stated), -6.258%. Turning to `CN(C)CCNc1ncccc1CNC(=O)Nc1cc(F)cc(F)c1`, the “Percent Effect” value is reported as -8.67%. As to `CC(NC(=O)NC1CCN(Cc2ccncc2)CC1)c1ccc(F)cc1` (configuration not stated), the “Percent Effect” value is on record as 24.84%. As for `Cc1nc(C)c2c(n1)CCN(Cc1ccco1)CC2`, the figure is -8.406%. Consider `CC(C)N(C)Cc1cnc2n1CCN(C(=O)Cc1ccccn1)C2.O=C(O)C(F)(F)F.O=C(O)C(F)(F)F`, for which the “Percent Effect” value was determined as 116.4%.

Take `CC(=O)N1CCCCC1c1nnc2n1CCNC2` (configuration not stated): the “Percent Effect” value stood at 131%.

As for `CCCc1nccn1CCn1cnc2ccsc2c1=O`, the “Percent Effect” value came to -10.48%.

With `CN1CCCC(c2nccnc2-c2cccc(Cl)c2)C1` (configuration not stated), the “Percent Effect” value is given as 117.7%. With `CCCN1CCC(NCc2ccncc2)CC1` the figure was 12.05%; with `Nc1cc(-c2cc(O)cc(C(=O)O)c2)c2cc[nH]c2n1`, -2.921%; with `CC(C)Cc1cc(NC(=O)c2ccc[nH]2)n(C)n1`, 5.511%. As for `COc1ccc(CNC(=O)c2ccc(Cl)cc2F)cc1C(=O)O`, the figure is 25.37%.

For `OCC(O)CSCc1nnc(-c2ccc(Cl)cc2)o1` (configuration not stated), the “Percent Effect” value was -3.672%. As for `CCC(Cn1ccnc1)n1cnc2c(C)csc2c1=O` (configuration not stated), the figure is 163.7%; as for `CC(NC(=O)C1CCCC1)c1nncn1C(C)C` (configuration not stated), 0%; as for `CC(C)OCCN1CCN(C(=O)c2cc(-n3cccn3)ccn2)CC1`, -9.064%. Consider `NCc1ccnc(Oc2ccc(F)cc2)c1`, for which the “Percent Effect” value was 111.3%. With `Cc1nc(N2CCOCC2)nc2c1CN(CC(=O)N(C)C)CC2` the figure was -19.6%; with `O=C(NC1CCN(c2ccccc2OC(F)F)C1)c1cccnc1` (configuration not stated), -18.54%; with `COc1cccc(-c2cnnc(N(C)CCC3CCCCO3)n2)c1` (configuration not stated), -7.888%. With `CCCC1CN(CCOc2ccccc2)C(=O)c2cccnc2O1` (configuration not stated), the “Percent Effect” value came out at 157.7%. As for `O=C(CCS(=O)(=O)C1CCCC1)NCCc1cccc(O)c1`, the figure is 0.8082%. Consider `COc1ccc(S(=O)(=O)NCCC(O)c2cccs2)c(C)c1` (configuration not stated), for which the “Percent Effect” value is reported as -2.091%. As for `O=C(CN1C(=O)CCC1=O)NCc1nn(C2CCCC2)c2c1CCCC2`, the figure is -9.274%. With `COc1cc(N2CCc3ncnc(-c4ccncc4)c3CC2)ncn1.O=C(O)C(F)(F)F` the figure was 4.079%.

Regarding `COC(=O)CCCN(C)C(c1cccnc1)c1ccc(F)cc1F` (configuration not stated), the “Percent Effect” value came to -20.53%. With `COC1CCN(S(=O)(=O)N2CCCC(c3cccc(C(=O)O)c3)C2)CC1` (configuration not stated) the figure was 12.84%; with `Cn1ccnc1-c1cccc(NC(=O)NCCN2CCOCC2)c1`, 1.066%.

For `CCOC(=O)c1ccc(NC(=O)c2c(O)nc3c(c2O)CCCC3)cc1`, the “Percent Effect” value turned out to be 115.5%. Take `N[C@H]1CC[C@@H](NC(=O)c2ccc3nc(-c4ccc(F)cc4)cn3c2)CC1`: the “Percent Effect” value was -22.5%.

As to `CCc1oc(C(=O)N(C)Cc2ccncc2)cc1CN(CC)CC`, the “Percent Effect” value is on record as 110.2%. With `Cc1cc(N2CCN(Cc3ccccc3)CC(O)C2)nc(N)n1` (configuration not stated) the figure was 4.027%; with `COc1ccc(-c2nnc(CN3CCCC3Cn3cncn3)o2)cc1` (configuration not stated), 93.03%.

On to `Fc1cccc(-n2cccn2)c1NCc1nnc(C2CC2)o1`, for which the “Percent Effect” value came to -10.01%. As for `CCCc1cc(N2CCCC2Cn2nc(C)nc2C)n2ncnc2n1` (configuration not stated), the figure is -15.77%; as for `Cc1nc(-c2ccccc2)ccc1C(=O)N1CCn2c(C)nnc2C1`, -4.566%.

Consider `COCCN1CCN(C(=O)C[C@@H]2C[C@@H](C(C)C)[C@H](CC#N)C=C2C)CC1`, for which the “Percent Effect” value was 7.225%. As for `Cl.c1cnc2c(c1)cc(C1CCOCC1)n2CCN1CCOCC1`, the figure is -3.513%; as for `Br.O=C(O)c1csc(NCCc2ccccc2)n1`, 93.16%; as for `O=C(c1n[nH]c(=O)c2ccccc12)N1CCCC1Cn1cccn1` (configuration not stated), 110.2%. With `Cc1noc(C2CCN(C(=O)CCNc3ncccn3)CC2)n1` the figure was 14.51%; with `COc1cccc2c1OCC(CNC(=O)CNC(N)=O)C2` (configuration not stated), -0.3476%.

As to `Cc1oc(C(=O)Nc2ccccc2F)cc1S(N)(=O)=O`, the “Percent Effect” value turned out to be 99.25%. Regarding `CN(C)CC1CCN(Cc2nccn2CC(F)(F)F)CC1`, the “Percent Effect” value stood at 2.033%. As for `CN(C)C(=O)N1CCC2(CC(=O)N(c3ccc4c(c3)OCO4)C2)C1` (configuration not stated), the figure is 3.437%; as for `COc1cccc(CNc2cc(CO)ccc2Cl)c1`, -79.64%; as for `Cc1cnn(CCNCc2ccc(OCc3csc(C)n3)cc2)c1`, -5.1%. With `COc1ccccc1-n1c(CC(C)C)nnc1SCC(=O)O` the figure was -51.76%; with `Cc1nn(C)cc1S(=O)(=O)NCC(c1ccccc1Cl)N1CCCC1` (configuration not stated), 87.53%; with `CC(C)(C)OC(=O)N1CSC[C@@H]1C(=O)NCc1cccc(C#N)c1`, -10.68%. As to `Cc1ccc(-c2cc(N)c(=O)n(CC(=O)NCC3CC3)n2)s1`, the “Percent Effect” value is -0.7868%. Consider `CCS(=O)(=O)N1CCc2ccc(NC(=O)Nc3ccc(F)cc3F)cc21`, for which the “Percent Effect” value was 3.435%. With `CCN(CC(=O)NC(C)C)C(=O)C(C)(C)c1ccc2c(c1)OCCO2` the figure was -2.563%; with `CN1CCCC2(CCN(c3cccc(C#N)n3)C2)C1=O` (configuration not stated), 8.303%; with `COc1ccc(C(C)NCCc2ccc(NC(C)=O)cc2)cc1F` (configuration not stated), 98.08%.

Take `CCN(CC)C(=O)[C@@H]1C[C@@H](NC(=O)c2cccc(N(C)C)c2)CN1C`: the “Percent Effect” value is reported as -6.856%.

With `C[C@H]1C[C@H]2CN(C(=O)c3ccncn3)CC[C@H]2O1`, the “Percent Effect” value is given as 2.98%.

In the case of `CCn1ncc2c1C(COCC1CC1)CN(c1ccc(C)nn1)C2.O=C(O)C(F)(F)F.O=C(O)C(F)(F)F` (configuration not stated), the “Percent Effect” value is listed as 84.42%. `Cn1cccc1C(=O)N1CCC(c2nccn2Cc2ccncc2)CC1`: the “Percent Effect” value is 14.15%. As for `COc1cc(F)cc(NC(=O)NCc2cccc(N(C)C)n2)c1`, the figure is 5.244%; as for `COCc1ncn2c1CN(C(=O)c1cccc3cccnc13)CC2.O=C(O)C(F)(F)F`, 103%; as for `O=C(CO)N1CCCn2nnc(Cn3cccn3)c2C1`, -5.05%.

For the compound `CCNC(=O)CN(CC)C(=O)c1cccc(Nc2cnn(C)c2)c1`, the “Percent Effect” value is given as -0.2175%. On to `NC(=O)NC(CC(=O)NCCc1cccc(F)c1)c1cccs1` (configuration not stated), for which the “Percent Effect” value is 2.392%.

With `Cc1ccc(N2CCCC(NC(=O)CCc3ccccn3)C2=O)cc1` (configuration not stated), the “Percent Effect” value is listed as -0.6334%.

As to `CC(O)CC(C)(C)CNC(=O)NCc1cccc(-n2ccnc2)c1` (configuration not stated), the “Percent Effect” value is 13.1%. Take `O=C(CN1CCNC1=O)NCc1ccc2sccc2c1`: the “Percent Effect” value was found to be 117.7%. With `Cc1cc(C)cc(CN2CCN(C(=O)C3CCC3)[C@@H]3CS(=O)(=O)C[C@@H]32)c1` the figure was 5.878%; with `Br.Cc1cc(C)c(N(CC(O)CNCc2ccccc2)S(C)(=O)=O)c(C)c1` (configuration not stated), 104.6%; with `COc1cc(Cl)cc(C(=O)N2CCC3(CCCNC3)C2)c1` (configuration not stated), -2.555%. With `COc1ccc(CN2CCNC(=O)CC2)cc1SC(F)(F)F` the figure was -6.808%; with `CNS(=O)(=O)c1cccc(C(C)NCc2ccsc2)c1` (configuration not stated), -13.31%. Regarding `CC(NC(=O)NCc1cccnc1N1CCCCC1)c1nccs1` (configuration not stated), the “Percent Effect” value was -5.623%. In the case of `CN(C)C1CCN(C(=O)c2cccc(S(=O)(=O)NCC3(C)COC3)c2)C1` (configuration not stated), the “Percent Effect” value was 24.95%. As for `Cc1nc(C)c(CN2CCOC[C@H](Oc3ccccc3)C2)s1`, the “Percent Effect” value came out at -8.964%.

Turning to `COc1ccccc1-n1nc(CC(C)C)nc1Cc1nnc(N)s1`, the “Percent Effect” value is on record as 123.6%.

In the case of `CC(C)CN1C(=O)CC[C@H]2CN(Cc3ncc[nH]3)CC[C@H]21`, the “Percent Effect” value was -0.2124%. As for `OCC(O)CSCc1cn(-c2ccc(F)c(Cl)c2)nn1` (configuration not stated), the figure is 1.714%; as for `Fc1ccc(C(CNc2ccncn2)N2CCCC2)cc1` (configuration not stated), 85.77%; as for `Cc1cc(NC(=O)NCC(CC(C)C)N2CCOCC2)n(C)n1` (configuration not stated), 103.9%. With `CC1CCCCN1C(=O)c1n[nH]c(=O)c2ccccc12` (configuration not stated) the figure was 115.2%; with `CC(C)COCCC(=O)Nc1cc(-n2nnnc2C2CC2)ccc1F`, 3.649%; with `CCC(C(=O)NC1(C(N)=O)CCCC1)n1cccn1` (configuration not stated), -7.452%. As for `CCNC(=O)CCC(=O)NC(Cc1ccccc1)c1sccc1C` (configuration not stated), the figure is -7.516%; as for `Cc1ccc(S(=O)(=O)Nc2ccc(=O)n(C)c2)cc1`, -12.63%; as for `O=C(CCc1cnn(-c2ccccc2)c1)N1CCCC(n2cccn2)C1` (configuration not stated), -6.718%. In the case of `Cc1cc(C(=O)N(C)CC(F)(F)C(F)(F)F)ccc1-n1cncn1`, the “Percent Effect” value was -4.765%. With `CCCc1nc(CN(CC)C(=O)c2onc3ccccc23)no1` the figure was 89.45%; with `Cc1nc(CN2CCc3nc(N4CCCC4)nc(NC(C)C)c3C2)cs1`, -7.957%.
